Laboratory results: PubChem BioAssay AID488969 (Vanderbilt High Throughput Screening Facility, 2010)
Values joined by “and” are separate entries in the source; they are usually repeats but may differ in a detail not shown here. Equal values may be shown once. The full ranking holds about 110,000 compounds; the median of “z-score” is about -0.1, and the highest 2% start at about 2. Shown is part of a subset that was picked to be rich in the highest values. Active and inactive are the calls of the source.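 The calls were made as follows: active = z-score in the third read window above 3 or below -3; inactive = the rest.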

Molecular target: Metabotropic glutamate receptor 8 (Rattus norvegicus) (UniProt P70579)
Test: rat mGluR8 modulators via GIRK flux, primary screen, cell-based, thallium flux, HTS (AID 488969)
Settings: HEK293 rat mGluR8, GIRK (G protein-gated inwardly rectifying potassium channel) thallium flux, FluoZin2; at 10 µM; stronger effect = higher value; submaximal glutamate (EC20) added with thallium

Metabotropic glutamate receptor 8 (Rattus norvegicus), sequence (P70579 whole entry, looked up): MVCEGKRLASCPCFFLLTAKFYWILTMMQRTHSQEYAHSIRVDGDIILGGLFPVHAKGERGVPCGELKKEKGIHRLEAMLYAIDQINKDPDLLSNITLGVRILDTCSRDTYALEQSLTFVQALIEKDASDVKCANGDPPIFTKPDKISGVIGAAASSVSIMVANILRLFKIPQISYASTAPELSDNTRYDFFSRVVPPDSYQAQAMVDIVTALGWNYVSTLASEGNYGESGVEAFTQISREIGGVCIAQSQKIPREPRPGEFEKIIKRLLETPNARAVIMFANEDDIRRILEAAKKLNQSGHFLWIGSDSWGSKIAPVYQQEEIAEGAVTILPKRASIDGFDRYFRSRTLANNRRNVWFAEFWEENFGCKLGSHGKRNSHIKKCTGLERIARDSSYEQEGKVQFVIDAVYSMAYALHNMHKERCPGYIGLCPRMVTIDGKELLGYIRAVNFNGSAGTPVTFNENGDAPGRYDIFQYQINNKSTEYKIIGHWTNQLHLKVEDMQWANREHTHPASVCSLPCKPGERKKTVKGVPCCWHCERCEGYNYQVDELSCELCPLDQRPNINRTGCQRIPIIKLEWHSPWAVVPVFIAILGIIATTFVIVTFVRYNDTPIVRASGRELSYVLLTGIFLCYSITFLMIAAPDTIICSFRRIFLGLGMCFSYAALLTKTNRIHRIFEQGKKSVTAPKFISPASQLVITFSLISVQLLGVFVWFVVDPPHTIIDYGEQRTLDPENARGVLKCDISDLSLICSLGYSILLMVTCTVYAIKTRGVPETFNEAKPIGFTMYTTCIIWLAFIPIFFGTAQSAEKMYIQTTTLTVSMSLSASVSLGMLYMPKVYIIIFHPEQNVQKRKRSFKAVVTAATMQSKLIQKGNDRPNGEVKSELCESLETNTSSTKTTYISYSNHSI

Structure (SMILES) | z-score
Cc1cccc(NS(=O)(=O)c2cc(C(=O)N3CCc4ccccc4C3)ccc2Cl)c1C | -0.467
Fc1ccc(NC(=S)NCc2ccccc2Cl)cc1 | 1.74
C/C(CCC12CC3CC(CC(C3)C1)C2)=N\NC(N)=S | -0.636
CCCN(Cc1ccc(N(CC)CC)cc1)CC1CC1 | 2.1
C/C(=N/NC(=O)c1sc(NS(=O)(=O)c2ccccc2)nc1C)c1ccccc1 | 0.345
O=C(C1CC(c2ccc(F)cc2)=NO1)N1CCCCC1 (stereo unspecified) | -0.0299
COc1ccc(OCC(=O)Nc2ccccc2OC(F)F)cc1 | 2.69
Cc1[nH]c2ccccc2c1NC(=O)CN1CCN(Cc2ccc3c(c2)OCO3)CC1 | -0.288
COc1ccc(OC)c(/C=N/NC(=O)CC2C(=O)NN=C2C)c1 (stereo unspecified) | -0.12
CCOC(=O)c1[nH]c(C)c(/C(O)=C2\C(=O)C(=O)N(CCCN(C)C)C2c2cccnc2)c1C (stereo unspecified) | -0.333
CC1CC(C)CN(C(=S)Nc2ccc(SC(F)F)cc2)C1 (stereo unspecified) | 6.63 (active)
O=C(CCn1nc(-c2ccccc2)ccc1=O)N1CCOCC1 | 0.676
O=C(/C=C/c1ccc(S(=O)(=O)N2CCOCC2)cc1)NCc1ccccc1 | -0.687
CCc1cccc(C)c1NC(=O)CCCC(=O)O | 0.0858
C/C(N)=C(/C#N)C(=O)CSc1nnnn1-c1ccc(C)cc1 | 0.331
COc1ccc(/C=N\NC(=S)SCN2C(=O)C3CCC(C)(C2=O)C3(C)C)cc1 (stereo unspecified) | 9.12 (active)
O=C(CN1CCCC1)N1c2ccccc2Sc2ccccc21 | -0.191
CCC(=O)N1CCN(c2ccccc2NC(=O)COc2cc(C)ccc2C(C)C)CC1 | 0.696
O=C(NCC1CCCO1)C1CCN(S(=O)(=O)c2cccc3nonc23)CC1 (stereo unspecified) | 0.153
C=C(C)COc1ccc(-c2[nH]ncc2-c2ccccc2OC)c(O)c1 | 0.603
CCCCSc1nc2ccccc2n1CC(=O)O | -0.412
CC(=O)c1ccc(OCC(O)CN2C(C)(C)CC(O)CC2(C)C)cc1 (stereo unspecified) | -0.153
O=C(Cc1cccs1)Nc1nnc(CCc2ccccc2)s1 | 0.238
Cc1cc(-n2ccc(=O)[nH]c2=O)nc(-c2ccccc2)n1 | -0.208

Structure (SMILES) | z-score
CN1CCN(/C=N/c2c(C#N)cnn2-c2ccccc2)CC1 | 0.237
Cn1c(=O)c2cc(S(=O)(=O)N3CCOCC3)ccc2n(C)c1=O | 0.139
Cc1ccc(Nc2cc(C)nc(NCc3ccccc3)n2)cc1 | -0.326
COc1ccc(N2CCN(C(=O)NC34CC5CC(CC(C5)C3)C4)CC2)cc1 | -0.0964
Cc1cc([N+](=O)[O-])c(C(C)(C)C)cc1N | 1.32
Oc1[nH]c2ccccc2c1C=NCC1CCCO1 (stereo unspecified) | -0.00202
CCOC(=O)c1nc2cc3n(c(CC(C)C)c-2c1C)CC(C)=C3C | 0.604
CCOc1ccc(OCC)c(NC(=O)C2CCN(S(=O)(=O)c3cccc4nonc34)CC2)c1 | 0.0264
CC(=O)NNc1nc(-c2ccc(NC(C)=O)cc2)cs1 | -0.0151
Cc1ccc2nc3ccc(N4CCCCCCC4)nn3c(=O)c2c1 | -0.682
COC(=O)CCSc1cc(NCCOC(C)=O)c([N+](=O)[O-])c2nonc12 | -0.0935
CCn1cc(C(=O)O)c(=O)c2cc(F)c(N/N=C/c3ccccc3)cc21 | -0.559
Cc1occc1-c1nnc(SCc2cc(=O)n3cc(Br)ccc3n2)n1C | 0.0968
O=C1Cc2ccccc2Sc2ccc(Cl)cc21 | -0.097
Cc1ccc(NC(=O)c2sc3nc4c(c(-c5ccco5)c3c2N)CCC4)cc1 | -0.382
N/C(=N\OC(=O)c1ccc(Cl)c(Cl)c1)c1cccnc1 | -0.145
CCC(NC(=O)Nc1nnc(C(F)(F)F)s1)(C(F)(F)F)C(F)(F)F | 0.241
COc1ccc(CS(=O)(=O)/C(Cl)=C(/Cl)C(=O)Nc2ccc(OC)nc2)cc1 | -0.34
O=C(COC(=O)C1CC2C=CC1C2)Nc1ccc2c(c1)OC(F)(F)O2 (stereo unspecified) | 4.04 (active)
O/N=C/c1cc(Cl)ccc1OCc1ccccc1Cl | -0.352
CC(C)N1CCC(=NNc2ccc(S(=O)(=O)N3CCOCC3)cc2[N+](=O)[O-])CC1 | 0.0912
COC(=O)c1ccc(COC(=O)c2ccc(SC)cc2OC)cc1 | -0.178
O=C(NC(=S)NCCc1ccccc1)c1ccco1 | 13 (active)
O=C(Nc1ccc(N2CCCCC2)c(Cl)c1)c1ccc2c(c1)OCCO2 | -0.282

Structure (SMILES) | z-score
COc1ccc(OC)c(C2c3c(oc4ccccc4c3=O)C(=O)N2CCCN(C)C)c1 (stereo unspecified) | -0.648
N=c1c2c(-c3ccccc3)c(-c3ccccc3)n(Cc3ccco3)c2ncn1Cc1ccccc1 | 0.528
CCOC(=O)N1CCN(C(=O)N2CCOCC2)CC1 | 0.275
CCCNC(=O)COC(=O)c1cc(SC)ccc1Cl | 0.561
CC1CN(c2c3c(nc4ncnn24)CCCC3)CC(C)O1 (stereo unspecified) | -0.374
Cc1cc(C)n(-c2nc3ccccc3nc2Nc2ccc(CC(=O)O)cc2)n1 | 1.13
O=C(CCCn1c(=S)[nH]c2cc3c(cc2c1=O)OCO3)N1CCN(c2ccc(Cl)cc2)CC1 | -0.36
CC1(C)CC(CC(=O)Nc2ccccc2[N+](=O)[O-])C(=O)O1 (stereo unspecified) | -0.0252
CNC(=S)N/N=C(\C)c1ccc(-n2ccnc2)cc1 | -0.579
COc1ccc(C(=O)N/N=C/c2ccc3cccc(OCc4ccccc4)c3n2)cc1 | 3.81 (active)
COC(=O)c1ccc(Cl)c(NC(=O)CN2CCN(C)CC2)c1 | 4.17 (active)
CC(C)(C)NC(=O)CN1CCC(O)(c2ccccc2)CC1 | -0.263
CCCCn1nnc(NC(=O)COc2ccc(Cl)c(C)c2)n1 | 0.0561
Cc1ccc(C(=O)Oc2coc(CSc3nnc(NC(=O)C4CC4)s3)cc2=O)cc1C | 0.84
Cc1c(C(=O)O)[nH]c2c1C(=O)CC(c1ccc(Cl)cc1)C2 (stereo unspecified) | 5.28 (active)
CC(C)NC(=O)Cn1c(=O)cnc2ccccc21 | 0.171
COc1ccc(S(=O)(=O)N(C)CC(=O)Nc2ccc3c(c2)OCO3)cc1 | 0.0177
Cc1cc(Oc2ccc(C)c(Cl)c2)nc(SCC(=O)c2ccccc2)n1 | -0.36
O=C(Nc1ccccc1C(=O)N/N=C/c1ccco1)c1ccccc1Cl | 0.924
CC1=C(C(=O)Nc2cc(C)ccc2C)C(c2cccs2)NC(=S)N1 (stereo unspecified) | -0.0019
CCc1ccc(S(=O)(=O)NCCc2csc(-c3cccnc3)n2)s1 | -0.459
Cc1cccc(-n2c(-c3ccco3)nc3nc4ccccc4nc32)c1 | -0.0341
O=C(Nc1ccc2c(c1)OCO2)c1noc2c1CCCCC2 | 0.597
O=C(Nc1nc(=S)ss1)c1c(F)cccc1F | -0.588

Structure (SMILES) | z-score
CCC1CCCCN1C(=O)CSc1nnc(-c2ccco2)o1 (stereo unspecified) | 11.1 (active)
COC(=O)Cc1nnc(NC(=O)C(C)C)s1 | 0.0291
COc1ccc(OCC(=O)N/N=C/c2ccsc2)cc1 | 0.604
O=C(NC(=S)Nc1nc2c(s1)CCCC2)c1ccc(C(=O)c2ccccc2)cc1 | 2.41
O=C(CC(=O)Nc1ccccn1)Nc1ccccn1 | 4.08 (active)
CCOC(=O)N1CCC(NC(=O)c2cnn3c2NC(c2ccco2)CC3C(F)(F)F)CC1 (stereo unspecified) | 4.33 (active)
Cn1ccnc1SCC(=O)Nc1ccc2nc(SCC(=O)NC3CC3)sc2c1 | -0.00819
CC1(C)Cc2c(sc3c2c(=N)n(Cc2ccco2)c(=O)n3Cc2ccccc2)CO1 | -0.918
O=C(c1ccc([N+](=O)[O-])cc1)N(Cc1ccc(Cl)cc1)N1C(=O)CCCC1=O | -0.682
Cc1c(NC(=O)CSc2ccccc2C(=O)Nc2cccnc2)c(=O)n(-c2ccccc2)n1C | 2.06
Cc1ccsc1/C=N/NC(=O)C1CC(=O)N(c2ccccc2)C1 (stereo unspecified) | 0.243
NC(=O)CSc1nc2cc([N+](=O)[O-])ccc2n1-c1cccc(C(F)(F)F)c1 | 0.159
Cc1sc2ncnc(SCC(=O)N3CCCC3)c2c1C | 0.342
O=C(Nc1ccc(Cl)cc1)NC1CCCCC1Cc1ccco1 (stereo unspecified) | 7.39 (active)
COc1ccccc1/C=C/C(=O)NC(=S)NC(C)C | 0.776
O=C(C1CCCN1S(=O)(=O)c1cccc2cccnc12)N1CCn2c1nc1ccccc12 (stereo unspecified) | 3.63 (active)
O=C(O)CSc1cccc2cccnc12 | -0.347 and 0.372
O=C(Nc1ncccn1)c1cc([N+](=O)[O-])cc([N+](=O)[O-])c1 | -0.131
Cc1ccc(/C=N\NC(=O)c2cc([N+](=O)[O-])cc([N+](=O)[O-])c2)o1 | 4.57 (active)
COc1cccc(C(=O)/C=C/Nc2cccc(O)c2)c1 | -0.665
O=C(CCN1C(=O)COc2ccccc21)N1CCN(c2ccccn2)CC1 | 0.258
CC(=C/C(=O)O)/C=C/c1ccc([N+](=O)[O-])cc1 | -0.0461
Cc1csc(N(C(=O)c2cccc(S(=O)(=O)N(C)C)c2)c2ccccc2)n1 | 2.2
COc1ccc(NC(=O)N2CC(C)OC(C)C2)cc1OC (stereo unspecified) | -0.307

Structure (SMILES) | z-score
CCCCn1c(=S)[nH]c2c(oc3ccc(Cl)cc32)c1=O | 13.1 (active)
CC(C)C1Cc2c(sc(NC(=S)NC(=O)c3ccccc3)c2C#N)CO1 (stereo unspecified) | -0.13
N#Cc1c(N)c(C(=O)c2ccccc2)n2c1CCCC2 | -0.142
O=C(COC(=O)Cc1ccc(Cl)cc1Cl)NCCC1=CCCCC1 | -1.17
N=c1sccn1CC(=O)Nc1cccc2ccccc12 | -0.00239
CN1CCN(S(=O)(=O)c2cccc(C(=O)Nc3nc(-c4ccccc4)cs3)c2)CC1 | -0.528
Cc1ccc(-n2c([C@@H]3C[C@H]3c3ccccc3)n[nH]c2=S)cc1 | 0.209
Cc1sc(NC(=O)C2C3CCC(O3)C2C(=O)O)c(C(=O)OC(C)C)c1-c1ccc(Cl)cc1 (stereo unspecified) | -0.429
COc1ccccc1CNC(=S)NCCc1ccccc1 | -0.133
CCOC(=O)C1=C(C)C2C3C(=O)N(c4ccccc4C)C(=O)C3C1(C)C1C(=O)N(c3ccccc3C)C(=O)C21 (stereo unspecified) | -0.246
COC(=O)c1c(NS(=O)(=O)c2ccc(C)cc2)sc2c1CCC(C)C2 (stereo unspecified) | 7.28 (active)
CC(NC(=O)Cc1cccs1)C(c1cccs1)N1CCOCC1 (stereo unspecified) | -0.108
O=C(NC(=S)NCCN1CCOCC1)c1ccc(Cl)cc1Cl | 0.241
C/C(=N\NC(=S)NC(C)C)c1ccc(Cl)s1 | 5.46 (active)
CCCc1cc(-c2n[nH]c(C(=O)OCC)c2-c2cscn2)c(O)cc1O | -0.373
CC(C)(C)NS(=O)(=O)c1ccc(CCC(=O)Nc2cc(Cl)ccc2Oc2ccccc2)cc1 | 0.0264
CCCN1C/C(=C/c2ccc3c(c2)OCO3)C(=O)/C(=C/c2ccc3c(c2)OCO3)C1 | -0.565
Cc1ccccc1NC(=S)NNc1ncc(C(F)(F)F)cc1Cl | 0.522
CN1CCN(CC(=O)Nc2ccc(Oc3ccccc3)cc2)CC1 | 1.4
O=C(Nc1ccccc1F)c1ccc(-n2cncn2)nc1 | -0.0684
